Source: PubChem BioAssay (NCATS)
Results filed as inconclusive are left out. A number with no mark means an inactive call. Calls of active or inactive are those of the source. Calls follow the shape of the dose curve; as a rule, active = well fitted cell-killing curve with a large enough effect; inconclusive = small, poorly fitted or top-dose-only effect; inactive = flat fitted curve, though single readings scatter.
Potency is read from the fitted curve at half-maximal effect.

Experiment: Cell Viability - LYMP2-010 (AID 981);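 also: cells exposed to compound for 24 hours at 37 °C; nearly all actives have a fitted effect of over 55% in size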; as to activity, negative = cytotoxicity: % is scaled to controls: 0 for no effect and ±100 for the full control effect
Conditions: LYMP2-010 lymphoblastoid cell viability, qHTS; series mostly up to 92.2 µM; activity, negative = cytotoxicity: at the top concentration
In short: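 CellTiter-Glo ATP luminescence measured cytotoxicity after 24 h compound exposure at 37 C. LYMP2-010 cells were seeded at 2500/well, with tetraoctylammonium bromide as control; concentration-response curves gave AC50 values by the Hill equation.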
In the case of `CCCCCCc1ccc(-c2ccc(C#N)cc2)cc1`, the “activity, negative = cytotoxicity” value is reported as -6.38%. With `Nc1cnn([C@@H]2O[C@H](CO)[C@@H](O)[C@H]2O)c(=O)n1` the “activity, negative = cytotoxicity” value was -2.03%. With `CCCCCCCCOc1ccc(C(=O)O)cc1` the “activity, negative = cytotoxicity” value was 2.91%. In the case of `Oc1c(Cl)cc(Cl)c(Cl)c1Cl`, the “activity, negative = cytotoxicity” value is reported as -17.9%. For `CC(C)OCC1CO1` (stereo not given), the “activity, negative = cytotoxicity” value was -6.22%. With `C/C(Cl)=C/CCl` the “activity, negative = cytotoxicity” value was -3.24%. In the case of `CCCCNCC`, the “activity, negative = cytotoxicity” value is reported as -4.95%. With `O=c1[nH]ncc2ccccc12` the “activity, negative = cytotoxicity” value was -1.28%. In the case of `c1ccc(COCc2ccccc2)cc1`, the “activity, negative = cytotoxicity” value is reported as -2.05%. For `O=[N+]([O-])c1cccc(I)c1`, the “activity, negative = cytotoxicity” value was 0.836%. With `c1ccc2c(c1)ccc1ccccc12` the “activity, negative = cytotoxicity” value was -11%. With `Nc1ccc(N=Nc2ccccc2)c(N)c1` the “activity, negative = cytotoxicity” value was -10.6%. In the case of `Cc1ccc(C(=O)O)cc1[N+](=O)[O-]`, the “activity, negative = cytotoxicity” value is reported as -5.43%. With `COc1ccc([N+](=O)[O-])cc1N` the “activity, negative = cytotoxicity” value was -3.05%. With `OCC(CO)(CBr)CBr` the “activity, negative = cytotoxicity” value was -11%. With `Nc1cc(C(=O)O)c(O)c(S(=O)(=O)O)c1` the “activity, negative = cytotoxicity” value was -8.6%. In the case of `Oc1ccc2c(c1)OCO2`, the “activity, negative = cytotoxicity” value is reported as -20%. For `c1ccncc1`, the “activity, negative = cytotoxicity” value was -2.88%. In the case of `CC(=O)OC1CC(C)OC(C)O1` (stereo not given), the “activity, negative = cytotoxicity” value is reported as 2.48%. In the case of `O=C(OCc1ccccc1)c1ccccc1O`, the “activity, negative = cytotoxicity” value is reported as -2.78%. In the case of `C/C=C/C=C/C=O`, the Potency is reported as 31.6 µM (active). With `CCN(CC)c1ccc2c(C)cc(=O)oc2c1` the “activity, negative = cytotoxicity” value was -24.1%. With `c1c[nH]cn1` the “activity, negative = cytotoxicity” value was 1.91%. With `c1ccc(SCCSc2ccccc2)cc1` the “activity, negative = cytotoxicity” value was -7.29%. With `O=C(O)/C=C/c1ccc(/C=C/C(=O)O)cc1` the “activity, negative = cytotoxicity” value was -31.3%. For `CCCCOC(=O)COc1ccc(Cl)cc1Cl`, the “activity, negative = cytotoxicity” value was -1.43%. With `CC(=O)OC(C(=O)c1ccccc1)c1ccccc1` (stereo not given) the “activity, negative = cytotoxicity” value was 1.27%. In the case of `CCCCCCN`, the “activity, negative = cytotoxicity” value is reported as -4.99%. In the case of `CC(=O)Nc1cccc(C)c1`, the “activity, negative = cytotoxicity” value is reported as -6.01%. In the case of `CCC(Cl)CC(Cl)C(Cl)C(Cl)C(Cl)C(C)Cl` (stereo not given), the “activity, negative = cytotoxicity” value is reported as -11.9%. In the case of `COc1ccc(C)cc1N`, the “activity, negative = cytotoxicity” value is reported as -3.1%. In the case of `CCc1ccc(C(c2ccc(CC)cc2)C(Cl)Cl)cc1`, the “activity, negative = cytotoxicity” value is reported as -4.94%. In the case of `O=[N+]([O-])c1ccccc1Nc1ccccc1`, the “activity, negative = cytotoxicity” value is reported as -5.33%. For `C=CC1CO1` (stereo not given), the “activity, negative = cytotoxicity” value was 3.52%. In the case of `COc1cc(-c2ccc(N=C=O)c(OC)c2)ccc1N=C=O`, the “activity, negative = cytotoxicity” value is reported as -18.8%. In the case of `CCOC(=O)C1OC1c1ccccc1` (stereo not given), the “activity, negative = cytotoxicity” value is reported as -17.6%. For `COc1ccc(C(=O)Nc2ccccc2)cc1[N+](=O)[O-]`, the “activity, negative = cytotoxicity” value was -7.47%.

Experiment: Cell Viability - LYMP2-012 (AID 982);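 also: cellular ATP by luciferase luminescence where a drop means cytotoxicity; cells exposed to compound for one day before reading; nearly all actives have a fitted effect of over 55% in size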;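 as to activity change, negative = cytotoxicity: 0% = DMSO only and full loss = 92 µM tetraoctylammonium bromide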
Conditions: LYMP2-012 lymphoblastoid cell viability qHTS; series mostly up to 92.2 µM; activity change, negative = cytotoxicity: at the top concentration
For `CCCCCCc1ccc(-c2ccc(C#N)cc2)cc1`, the “activity change, negative = cytotoxicity” value was 5.03%. In the case of `Nc1cnn([C@@H]2O[C@H](CO)[C@@H](O)[C@H]2O)c(=O)n1`, the “activity change, negative = cytotoxicity” value is reported as 3.99%. For `CCCCCCCCOc1ccc(C(=O)O)cc1`, the “activity change, negative = cytotoxicity” value was 9.3%. For `Oc1c(Cl)cc(Cl)c(Cl)c1Cl`, the “activity change, negative = cytotoxicity” value was -11.5%. In the case of `CC(C)OCC1CO1` (stereo not given), the “activity change, negative = cytotoxicity” value is reported as -6.76%. For `C/C(Cl)=C/CCl`, the “activity change, negative = cytotoxicity” value was 7.77%. For `CCCCNCC`, the “activity change, negative = cytotoxicity” value was 4.05%. In the case of `O=c1[nH]ncc2ccccc12`, the “activity change, negative = cytotoxicity” value is reported as -3.17%. For `c1ccc(COCc2ccccc2)cc1`, the “activity change, negative = cytotoxicity” value was 4.84%. With `O=[N+]([O-])c1cccc(I)c1` the “activity change, negative = cytotoxicity” value was 11%. For `Nc1ccc2c(c1)C(=O)c1ccccc1C2=O`, the “activity change, negative = cytotoxicity” value was -26.9%. For `c1ccc2c(c1)ccc1ccccc12`, the “activity change, negative = cytotoxicity” value was 1.42%. In the case of `Nc1ccc(N=Nc2ccccc2)c(N)c1`, the “activity change, negative = cytotoxicity” value is reported as -6.05%. In the case of `Cc1ccc(C(=O)O)cc1[N+](=O)[O-]`, the “activity change, negative = cytotoxicity” value is reported as -4.18%. In the case of `COc1ccc([N+](=O)[O-])cc1N`, the “activity change, negative = cytotoxicity” value is reported as 0.167%. In the case of `OCC(CO)(CBr)CBr`, the “activity change, negative = cytotoxicity” value is reported as -7.47%. In the case of `Nc1cc(C(=O)O)c(O)c(S(=O)(=O)O)c1`, the “activity change, negative = cytotoxicity” value is reported as 7.63%. With `Oc1ccc2c(c1)OCO2` the “activity change, negative = cytotoxicity” value was 9.94%. For `c1ccncc1`, the “activity change, negative = cytotoxicity” value was -12%. With `CC(=O)OC1CC(C)OC(C)O1` (stereo not given) the “activity change, negative = cytotoxicity” value was 0.181%. For `O=C(OCc1ccccc1)c1ccccc1O`, the “activity change, negative = cytotoxicity” value was -0.161%. With `C/C=C/C=C/C=O` the Potency was 31.6 µM (active). With `CCN(CC)c1ccc2c(C)cc(=O)oc2c1` the “activity change, negative = cytotoxicity” value was -6.17%. With `c1c[nH]cn1` the “activity change, negative = cytotoxicity” value was 15.2%. With `c1ccc(SCCSc2ccccc2)cc1` the “activity change, negative = cytotoxicity” value was 4.77%. In the case of `O=C(O)/C=C/c1ccc(/C=C/C(=O)O)cc1`, the “activity change, negative = cytotoxicity” value is reported as -3.87%. For `CCCCOC(=O)COc1ccc(Cl)cc1Cl`, the “activity change, negative = cytotoxicity” value was 3.94%. In the case of `CC(=O)OC(C(=O)c1ccccc1)c1ccccc1` (stereo not given), the “activity change, negative = cytotoxicity” value is reported as -4.34%. With `CCCCCCN` the “activity change, negative = cytotoxicity” value was -8.33%. For `CC(=O)Nc1cccc(C)c1`, the “activity change, negative = cytotoxicity” value was -8.76%. For `CCC(Cl)CC(Cl)C(Cl)C(Cl)C(Cl)C(C)Cl` (stereo not given), the “activity change, negative = cytotoxicity” value was -0.418%. With `COc1ccc(C)cc1N` the “activity change, negative = cytotoxicity” value was 10.4%. With `CCc1ccc(C(c2ccc(CC)cc2)C(Cl)Cl)cc1` the “activity change, negative = cytotoxicity” value was -6.83%. In the case of `C[C@@H]1CC2(OC(O)[C@]3(C)O[C@H]23)O[C@H]2C[C@@]3(C)[C@@H]4CC[C@H]5C(C)(C)C(O[C@@H]6OC[C@@H](O)[C@H](O)[C@H]6O)CC[C@@]56C[C@@]46CC[C@]3(C)[C@@H]12` (stereo not given in full), the Potency is reported as 50.1 µM (active). In the case of `O=[N+]([O-])c1ccccc1Nc1ccccc1`, the “activity change, negative = cytotoxicity” value is reported as -8.51%. In the case of `C=CC1CO1` (stereo not given), the “activity change, negative = cytotoxicity” value is reported as -7.09%. With `COc1cc(-c2ccc(N=C=O)c(OC)c2)ccc1N=C=O` the “activity change, negative = cytotoxicity” value was -6%. For `CCOC(=O)C1OC1c1ccccc1` (stereo not given), the “activity change, negative = cytotoxicity” value was 0.706%. In the case of `COc1ccc(C(=O)Nc2ccccc2)cc1[N+](=O)[O-]`, the “activity change, negative = cytotoxicity” value is reported as -17.8%.

Experiment: Cell Viability - LYMP2-014 (AID 983); also: nearly all actives have a fitted effect of over 50% in size;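 as to activity change, negative = cytotoxicity: plate controls were DMSO only for no effect and 92 µM tetraoctylammonium bromide for full effect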
Conditions: LYMP2-014 lymphoblastoid cells, viability qHTS; series mostly up to 92.2 µM; activity change, negative = cytotoxicity: at the top concentration
In short: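 Intracellular ATP loss, read by luciferase luminescence, measures acute cytotoxicity after 24 h compound exposure of lymphoblastoid LYMP2-014 cells (2500/well, 37 C). Concentration-response data fitted to the Hill equation for AC50.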
For `CCCCCCc1ccc(-c2ccc(C#N)cc2)cc1`, the “activity change, negative = cytotoxicity” value was 2.86%. With `Nc1cnn([C@@H]2O[C@H](CO)[C@@H](O)[C@H]2O)c(=O)n1` the “activity change, negative = cytotoxicity” value was 1.06%. In the case of `CC(C)OCC1CO1` (stereo not given), the “activity change, negative = cytotoxicity” value is reported as -1.62%. For `O=c1[nH]ncc2ccccc12`, the “activity change, negative = cytotoxicity” value was -22.3%. For `c1ccc(COCc2ccccc2)cc1`, the “activity change, negative = cytotoxicity” value was -1.67%. In the case of `O=[N+]([O-])c1cccc(I)c1`, the “activity change, negative = cytotoxicity” value is reported as 2.6%. In the case of `Nc1ccc2c(c1)C(=O)c1ccccc1C2=O`, the “activity change, negative = cytotoxicity” value is reported as -8.81%. With `c1ccc2c(c1)ccc1ccccc12` the “activity change, negative = cytotoxicity” value was -3.39%. With `Nc1ccc(N=Nc2ccccc2)c(N)c1` the “activity change, negative = cytotoxicity” value was -9.39%. For `OCC(CO)(CBr)CBr`, the “activity change, negative = cytotoxicity” value was -1.48%. For `Nc1cc(C(=O)O)c(O)c(S(=O)(=O)O)c1`, the “activity change, negative = cytotoxicity” value was -6.68%. With `O=C(OCc1ccccc1)c1ccccc1O` the “activity change, negative = cytotoxicity” value was 6.85%. For `C/C=C/C=C/C=O`, the Potency was 39.8 µM (active). For `CCN(CC)c1ccc2c(C)cc(=O)oc2c1`, the “activity change, negative = cytotoxicity” value was -4.83%. For `c1ccc(SCCSc2ccccc2)cc1`, the “activity change, negative = cytotoxicity” value was 1.74%. In the case of `O=C(O)/C=C/c1ccc(/C=C/C(=O)O)cc1`, the “activity change, negative = cytotoxicity” value is reported as -5.36%. In the case of `CC(=O)OC(C(=O)c1ccccc1)c1ccccc1` (stereo not given), the “activity change, negative = cytotoxicity” value is reported as -11.1%. With `CC(=O)Nc1cccc(C)c1` the “activity change, negative = cytotoxicity” value was -10.3%. In the case of `CCC(Cl)CC(Cl)C(Cl)C(Cl)C(Cl)C(C)Cl` (stereo not given), the “activity change, negative = cytotoxicity” value is reported as -0.0555%. With `COc1ccc(C)cc1N` the “activity change, negative = cytotoxicity” value was -18.8%. In the case of `CCc1ccc(C(c2ccc(CC)cc2)C(Cl)Cl)cc1`, the “activity change, negative = cytotoxicity” value is reported as -3.63%. In the case of `O=[N+]([O-])c1ccccc1Nc1ccccc1`, the “activity change, negative = cytotoxicity” value is reported as 3.71%. In the case of `COc1cc(-c2ccc(N=C=O)c(OC)c2)ccc1N=C=O`, the “activity change, negative = cytotoxicity” value is reported as -1.76%. With `CCOC(=O)C1OC1c1ccccc1` (stereo not given) the “activity change, negative = cytotoxicity” value was -9.29%.
